Reference: PubChem BioAssay (Tox21)
Where “and” joins values, the source holds several entries; their conditions need not be identical. Identical values can stand only once. Results filed as inconclusive are left out. Where a call stands in place of a potency, no number is given. Calls of active or inactive are those of the source. Unless noted, the call rests on the fitted dose curve; in most records, active means well fitted curve in the direction sought with a large enough effect in the repeat runs; inconclusive means weak or mixed curves; inactive means no such curve, though single readings can be large; an effect the other way counts as inactive or inconclusive.

Tests used:
[1] = qHTS assay to identify small molecule antagonists of the thyroid receptor (TR) signaling pathway - cell viability counter screen (AID 743064); further: nearly all actives have a fitted effect of over 50% in size; further: potency means the concentration at half of the fitted maximal effect
Outline: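 Counter screen for cytotoxicity: compound plus T3 (1 nM final) on GH3.TRE-Luc cells, 23.5 h at 37 °C, then fluorescence viability readout with CellTiter-Fluor.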

[2] = qHTS assay to identify small molecule antagonists of the thyroid receptor (TR) signaling pathway (AID 743065); further: nearly all actives have a fitted effect of over 55% in size; further: potency means the concentration at half of the fitted maximal effect
Outline: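 GH3.TRE-Luc rat pituitary cells (two TREs driving luciferase) were dosed with compound, then stimulated with 1 nM T3 (final) for 23.5 h at 37 C. ONE-Glo luminescence was the read-out, with CellTiter-Fluor fluorescence as the cytotoxicity counter-screen.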

[3] = tested on: thyroid hormone receptor (rat, GH3 cells); assay: qHTS assay to identify small molecule agonists of the thyroid receptor (TR) signaling pathway (AID 743066; calls by dose curve)
[4] = qHTS assay to identify small molecule antagonists of the estrogen receptor alpha (ER-alpha) signaling pathway - cell viability counter screen (AID 743074; calls by dose curve; further: nearly all actives have a fitted effect of over 45% in size; further: potency means the concentration at half of the fitted maximal effect)
[5] = qHTS assay to identify small molecule antagonists of the estrogen receptor alpha (ER-alpha) signaling pathway using the BG1 cell line - cell viability counter screen (AID 743081);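 further: compound given together with 17beta-estradiol as the ER stimulus; nearly all actives have a fitted effect of over 45% in size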; further: potency means the concentration at half of the fitted maximal effect
Aromatase (Homo sapiens) = Aromatase (Homo sapiens) (UniProt P11511); assay: qHTS assay to identify aromatase inhibitors (AID 743083); further: nearly all actives have a fitted effect of over 55% in size; further: potency means the concentration at half of the fitted maximal effect
[6] = qHTS assay to identify aromatase inhibitors - cell viability counter screen (AID 743084);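 further: cells stimulated with testosterone during compound exposure; nearly all actives have a fitted effect of over 55% in size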; further: potency means the concentration at half of the fitted maximal effect
[7] = biological target: Aryl hydrocarbon receptor (Homo sapiens) (UniProt P35869); assay: qHTS assay to identify small molecule that activate the aryl hydrocarbon receptor (AhR) signaling pathway (AID 743085); further: nearly all actives have a fitted effect of over 15% in size; further: potency means the concentration at half of the fitted maximal effect;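 on activation: HG2L7.5c1 human HepG2 liver cells with stably integrated DRE-driven firefly reporter; series mostly up to about 70 µM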
Outline: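 Measured in HG2L7.5c1 cells: CellTiter-Fluor signal (30 min incubation, 37C) for viability, then luciferase luminescence (30 min, room temperature). Compound contact time was 24 h at 37C, following a 5 h pre-incubation.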

[8] = qHTS assay to identify small molecule that activate the aryl hydrocarbon receptor (AhR) signaling pathway - cell viability counter screen (AID 743086); further: nearly all actives have a fitted effect of over 45% in size; further: potency means the concentration at half of the fitted maximal effect
Outline: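 HepG2-AhR-luc (HG2L7.5c1) cells, 4000/well, treated 24 h at 37 C with compound; viability measured as CellTiter-Fluor fluorescence after 30 min in the same wells as the luciferase read.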

[9] = biological target: Peroxisome proliferator-activated receptor gamma (Homo sapiens) (UniProt P37231); assay: qHTS assay to identify small molecule agonists of the peroxisome proliferator-activated receptor gamma (PPARg) signaling pathway (AID 743094; active means well fitted activation curve with a large enough effect in the signal ratio in the repeat runs, not every such curve was filed as active; the % refers to the signal ratio)
Outline: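 Cell-based bla reporter, HEK293H background, PPARg-driven UAS. Pre-incubation 5 h, 37C, 5% CO2. Compound 17 h, 37C. Substrate 1 h RT; fluorescence.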

[10] = biological target: Estrogen receptor (Homo sapiens) (UniProt P03372); assay: qHTS assay to identify small molecule agonists of the estrogen receptor alpha (ER-alpha) signaling pathway (AID 743075; calls by dose curve)
[11] = biological target: Estrogen receptor (Homo sapiens) (UniProt P03372); assay: qHTS assay to identify small molecule agonists of the estrogen receptor alpha (ER-alpha) signaling pathway using the BG1 cell line (AID 743079); further: nearly all actives have a fitted effect of over 20% in size; further: potency means the concentration at half of the fitted maximal effect
[12] = qHTS assay to identify small molecule antagonists of the estrogen receptor alpha (ER-alpha) signaling pathway using the BG1 cell line (AID 743080; calls by dose curve;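 further: BG1 cells stimulated with 17beta-estradiol alongside compound; nearly all actives have a fitted effect of over 25% in size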; further: potency means the concentration at half of the fitted maximal effect)
Outline: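 Luciferase inhibition measured with ONE-Glo after 30 min at RT in BG1Luc4E2 cells given test compounds and 17beta-estradiol for 21.5 h at 37 C; CellTiter-Fluor viability read in the same wells beforehand.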

[13] = qHTS assay to identify small molecule antagonists of the peroxisome proliferator-activated receptor gamma (PPARg) signaling pathway - cell viability counter screen (AID 743194); further: potency means the concentration at half of the fitted maximal effect; nearly all actives have a fitted effect of over 55% in size
Outline: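 Cytotoxicity counter screen in PPARg-bla HEK293H cells, same wells as reporter assay. Compounds plus 50 nM rosiglitazone (final) for 17 h at 37 C, then viability read by CellTiter-Glo luminescence.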

[14] = qHTS assay for small molecule agonists of the antioxidant response element (ARE) signaling pathway - cell viability counter screen (AID 743203; calls by dose curve)
Outline: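 Measured in the same wells as the beta-lactamase ARE reporter, this read-out is CellTiter-Glo luminescence from HepG2 ARE-bla cells given compounds for 16 hrs.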

[15] = qHTS assay to identify small molecule agonists of the peroxisome proliferator-activated receptor delta (PPARd) signaling pathway - cell viability counter screen (AID 743211)
Outline: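 Following 5 h plating at 37 C and 5% CO2, PPARd UAS-bla HEK293H cells took up test compounds for 17 h. Viability was quantified by luminescence 30 min after CellTiter-Glo addition at room temperature.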

[16] = biological target: Estrogen receptor (Homo sapiens) (UniProt P03372); assay: qHTS assay to identify small molecule antagonists of the estrogen receptor alpha (ER-alpha) signaling pathway (AID 743069; active means well fitted curve in the direction sought with a large enough effect in the signal ratio in the repeat runs, not every such curve was filed as active; the % refers to the signal ratio; further: potency means the concentration at half of the fitted maximal effect)
Outline: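 In this cell-based reporter format, GripTite HEK293 cells harbouring ER-alpha-UAS-bla were grown overnight with 2% charcoal-stripped FBS, dosed with DMSO-dissolved compounds, then challenged with 17beta-estradiol. After 18 hr at 37C, beta-lactamase activity was detected by FRET fluorescence.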

[17] = biological target: Peroxisome proliferator-activated receptor delta (Homo sapiens) (UniProt Q03181); assay: qHTS assay to identify small molecule agonists of the peroxisome proliferator-activated receptor delta (PPARd) signaling pathway (AID 743212; calls by dose curve)
Outline: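 Tox21 library screened in GeneBLAzer PPARd UAS-bla HEK293H cells. After compound treatment at 37 C, a FRET-based beta-lactamase substrate was applied for 2 h and fluorescence recorded.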

Aryl hydrocarbon receptor (Homo sapiens), sequence (P35869 whole entry, looked up): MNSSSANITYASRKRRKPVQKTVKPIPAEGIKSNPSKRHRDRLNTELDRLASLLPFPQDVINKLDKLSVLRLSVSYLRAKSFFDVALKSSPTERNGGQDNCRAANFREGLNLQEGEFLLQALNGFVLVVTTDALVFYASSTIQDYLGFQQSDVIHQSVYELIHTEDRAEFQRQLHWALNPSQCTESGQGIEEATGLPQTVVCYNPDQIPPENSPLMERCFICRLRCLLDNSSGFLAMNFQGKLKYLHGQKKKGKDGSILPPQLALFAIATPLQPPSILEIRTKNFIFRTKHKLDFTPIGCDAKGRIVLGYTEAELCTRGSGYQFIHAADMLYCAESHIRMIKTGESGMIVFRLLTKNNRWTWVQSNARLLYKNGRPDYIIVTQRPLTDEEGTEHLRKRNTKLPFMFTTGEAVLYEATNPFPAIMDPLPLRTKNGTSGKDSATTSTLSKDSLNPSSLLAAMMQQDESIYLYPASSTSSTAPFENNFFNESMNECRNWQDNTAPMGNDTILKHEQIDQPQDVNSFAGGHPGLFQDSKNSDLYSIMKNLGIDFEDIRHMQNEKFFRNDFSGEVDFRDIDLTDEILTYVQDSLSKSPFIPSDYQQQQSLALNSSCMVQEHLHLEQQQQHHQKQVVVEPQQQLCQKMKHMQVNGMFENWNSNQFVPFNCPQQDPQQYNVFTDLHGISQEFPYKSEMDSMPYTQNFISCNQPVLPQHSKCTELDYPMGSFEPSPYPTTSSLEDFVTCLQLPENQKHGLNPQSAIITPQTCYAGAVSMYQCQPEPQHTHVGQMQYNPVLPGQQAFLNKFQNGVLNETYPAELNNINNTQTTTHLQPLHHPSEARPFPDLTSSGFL
Estrogen receptor (Homo sapiens), sequence (P03372 whole entry, looked up): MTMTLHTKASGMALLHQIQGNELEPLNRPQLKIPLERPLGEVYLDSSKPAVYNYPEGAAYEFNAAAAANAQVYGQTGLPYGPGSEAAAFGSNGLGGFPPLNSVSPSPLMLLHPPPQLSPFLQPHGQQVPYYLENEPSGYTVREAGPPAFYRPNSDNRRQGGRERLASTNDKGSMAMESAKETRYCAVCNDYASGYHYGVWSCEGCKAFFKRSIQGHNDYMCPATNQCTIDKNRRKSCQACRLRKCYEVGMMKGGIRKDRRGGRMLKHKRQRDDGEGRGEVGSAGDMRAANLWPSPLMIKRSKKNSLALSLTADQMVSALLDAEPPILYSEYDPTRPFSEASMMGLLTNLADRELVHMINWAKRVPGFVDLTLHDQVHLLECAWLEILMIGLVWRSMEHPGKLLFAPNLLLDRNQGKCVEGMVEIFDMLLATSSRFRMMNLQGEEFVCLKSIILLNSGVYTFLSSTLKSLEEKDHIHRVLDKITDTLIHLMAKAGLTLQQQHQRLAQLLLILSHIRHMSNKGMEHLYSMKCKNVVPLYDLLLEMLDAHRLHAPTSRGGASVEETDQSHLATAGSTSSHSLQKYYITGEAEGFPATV
Peroxisome proliferator-activated receptor gamma (Homo sapiens), sequence (P37231 whole entry, looked up): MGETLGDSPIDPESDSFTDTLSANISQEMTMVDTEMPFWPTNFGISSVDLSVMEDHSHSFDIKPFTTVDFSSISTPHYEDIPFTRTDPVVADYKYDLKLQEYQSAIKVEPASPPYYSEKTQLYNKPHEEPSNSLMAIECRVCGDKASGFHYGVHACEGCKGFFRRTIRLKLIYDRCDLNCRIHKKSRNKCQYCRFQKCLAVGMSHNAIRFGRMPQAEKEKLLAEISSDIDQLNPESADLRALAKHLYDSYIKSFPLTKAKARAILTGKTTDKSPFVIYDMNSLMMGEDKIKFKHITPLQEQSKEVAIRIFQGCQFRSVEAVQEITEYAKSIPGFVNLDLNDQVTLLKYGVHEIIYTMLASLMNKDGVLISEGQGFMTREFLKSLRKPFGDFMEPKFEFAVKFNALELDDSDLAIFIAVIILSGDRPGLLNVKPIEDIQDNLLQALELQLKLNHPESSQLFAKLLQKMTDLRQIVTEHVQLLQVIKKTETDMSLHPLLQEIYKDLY
Aromatase (Homo sapiens), sequence (P11511 whole entry, looked up): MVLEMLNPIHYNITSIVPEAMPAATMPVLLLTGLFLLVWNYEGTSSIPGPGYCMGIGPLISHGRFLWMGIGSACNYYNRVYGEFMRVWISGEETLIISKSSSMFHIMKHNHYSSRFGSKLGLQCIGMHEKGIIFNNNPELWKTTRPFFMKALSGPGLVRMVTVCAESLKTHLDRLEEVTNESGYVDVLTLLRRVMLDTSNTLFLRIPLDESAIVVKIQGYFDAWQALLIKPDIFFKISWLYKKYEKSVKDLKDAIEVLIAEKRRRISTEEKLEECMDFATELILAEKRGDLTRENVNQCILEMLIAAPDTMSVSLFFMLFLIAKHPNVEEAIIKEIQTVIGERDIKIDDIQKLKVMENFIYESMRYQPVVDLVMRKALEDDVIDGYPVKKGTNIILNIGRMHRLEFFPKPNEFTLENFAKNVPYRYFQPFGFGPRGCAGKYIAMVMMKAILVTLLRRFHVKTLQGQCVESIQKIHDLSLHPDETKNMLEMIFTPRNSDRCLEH
Peroxisome proliferator-activated receptor delta (Homo sapiens), sequence (Q03181 whole entry, looked up): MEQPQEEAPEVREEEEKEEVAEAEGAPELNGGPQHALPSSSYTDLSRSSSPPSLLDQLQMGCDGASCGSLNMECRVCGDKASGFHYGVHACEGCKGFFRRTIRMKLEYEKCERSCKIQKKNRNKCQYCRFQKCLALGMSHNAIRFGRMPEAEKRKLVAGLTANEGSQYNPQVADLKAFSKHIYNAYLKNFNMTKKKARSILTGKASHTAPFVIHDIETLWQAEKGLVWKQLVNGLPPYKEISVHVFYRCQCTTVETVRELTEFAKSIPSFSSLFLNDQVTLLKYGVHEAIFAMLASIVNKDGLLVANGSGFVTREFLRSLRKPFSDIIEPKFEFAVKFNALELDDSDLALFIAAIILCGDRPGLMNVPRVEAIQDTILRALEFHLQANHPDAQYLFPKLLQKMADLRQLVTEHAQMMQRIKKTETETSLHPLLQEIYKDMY

SMILES | Potency [1] | Potency [2] | Potency [3] | Potency [4] | Potency [5] | Potency (Aromatase (Homo sapiens)) | Potency [6] | Potency [7] | Potency [8] | Potency [9] | Potency [10] | Potency [11] | Potency [12] | Potency [13] | Potency [14] | Potency [15] | Potency [16] | outcome [17]
N[C@@H](Cc1ccc(O)c(O)c1)C(=O)O | inactive | inactive | inactive | inactive | inactive | inactive | inactive | inactive | inactive | inactive | – | – | – | – | – | – | – | –
C[C@H](Cc1ccc(O)c(O)c1)[C@@H](C)Cc1ccc(O)c(O)c1 | 9.44 µM (active) | 8.41 µM (active) | inactive | inactive | inactive | inactive | inactive | – | inactive | inactive | inactive | inactive | inactive | – | – | – | – | –
O=C(O)c1cc(=O)c2c3nc4ccccc4oc-3cc(=O)c2[nH]1 | inactive | inactive | inactive | inactive | inactive | inactive | inactive | 4.22 µM (active) | inactive | inactive | – | – | – | – | – | – | – | –
C[C@H](NCCc1ccc(O)cc1)[C@H](O)c1ccc(O)cc1 | inactive | inactive | inactive | inactive | inactive | inactive | inactive | inactive | – | inactive | inactive | inactive | inactive | – | – | – | – | –
C=N[C@@H](C(=O)N[C@@H]1C(=O)N2[C@@H]1SC(C)(C)[C@@H]2C(=O)O)c1ccccc1 | inactive | inactive | inactive | inactive | inactive | inactive | inactive | inactive | inactive | – | – | – | – | – | – | – | – | –
C[Se]CC[C@H](N)C(=O)O | inactive | inactive | inactive | inactive | – | inactive | inactive | – | – | inactive | inactive | inactive | – | – | – | – | – | –
CC(=O)OCC(=O)[C@@]1(O)CC[C@H]2[C@@H]3C[C@H](C)C4=CC(=O)C=C[C@]4(C)[C@H]3[C@@H](O)C[C@@]21C | inactive | inactive | inactive | inactive | inactive | inactive | inactive | inactive | inactive | inactive | inactive | 18.8 µM (active) | – | – | – | – | – | –
CC1CCCCN1CCCOC(=O)c1ccccc1 (stereo not given) | inactive | inactive | inactive | inactive | inactive | inactive | inactive | inactive | inactive | – | – | – | – | – | – | – | – | –
NC(=O)CC[C@@H]1NC(=O)[C@H](Cc2ccccc2)NC(=O)[C@H](Cc2ccc(O)cc2)NC(=O)[C@@H](N)CSSC[C@@H](C(=O)N2CCC[C@H]2C(=O)N[C@@H](CCCN=C(N)N)C(=O)NCC(N)=O)NC(=O)[C@H](CC(N)=O)NC1=O | inactive | inactive | inactive | inactive | inactive | inactive | inactive | inactive | inactive | inactive | – | – | inactive | – | – | – | – | –
Clc1nc(C(Cl)(Cl)Cl)c(Cl)c(Cl)c1Cl | 21.7 µM (active) | 17.2 µM (active) | inactive | inactive | inactive | – | – | 61.1 µM (active) | inactive | – | inactive | – | – | 38.9 µM (active) | 30.6 µM (active) | 34.7 µM (active) | – | –
CCCCCCCCOC(=O)c1cc(O)c(O)c(O)c1 | 2.17 µM (active) | 1.93 µM (active) | – | – | – | 34.4 µM (active) | 54.5 µM (active) | – | – | – | – | – | – | 34.7 µM (active) | 54.5 µM (active) | 43.6 µM (active) | 61.6 µM [cytotoxic] (active) | inactive
Cc1cc(Br)ccc1NC(=O)CCl | 21.7 µM (active) | 19.3 µM (active) | inactive | – | – | 30.6 µM (active) | 13.7 µM (active) | – | 54.5 µM (active) | – | inactive | – | – | 7.76 µM (active) | 54.5 µM (active) | 24.5 µM (active) | – | –
CCN1\C(=C/C=C/C=C/c2sc3ccccc3[n+]2CC)Sc2ccccc21 | 5.96 µM (active) and 7.5 µM (active) | 2.37 µM (active) and 4.22 µM (active) | – | 67.4 nM (active) and 1.69 µM (active) | 11.9 µM (active) | 5.96 µM (active) and 10.6 µM (active) | 11.9 µM (active) | inactive | 11.9 µM (active) and 23.7 µM (active) | inactive | inactive | – | 1.88 µM (active) | – | – | – | – | –
CN1CCN(CCCN2c3ccccc3Sc3ccc(C(F)(F)F)cc32)CC1 | 10.6 µM (active) | 9.44 µM (active) | inactive | – | inactive | 26.6 µM (active) | 29.8 µM (active) | inactive | – | – | – | – | – | 29.8 µM (active) | 15 µM (active) | 18.8 µM (active) | – | –
